The results in this text go back to PubChem BioAssay (Tox21).

The nature of test [1]: qHTS assay for small molecules that induce genotoxicity in human embryonic kidney cells expressing luciferase-tagged ATAD5 (AID 651632). Note: nearly all actives have a fitted effect of over 15% in size. A digest of the protocol: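 DMSO vehicle served as the control. HEK293T reporter cells, 16 hr at 37C, then 30 min Amplite at room temperature; ATAD5 induction is measured as luciferase activity.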
Test [2] is described as follows: qHTS assay for small molecule agonists of the p53 signaling pathway - cell viability (AID 651633; calls by dose curve; note: nearly all actives have a fitted effect of over 30% in size; note: potency is the fitted concentration of half-maximal effect). In outline:
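p53RE-bla cells, seeded at 4,000 per well and rested 5 h at 37 C/5% CO2, received compounds in DMSO for 16 h at 37 C. CellTiter-Glo was then added, and luminescence was read after 30 min at room temperature to gauge cytotoxicity.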

The nature of test [3]: qHTS assay for small molecules that induce genotoxicity in human embryonic kidney cells expressing luciferase-tagged ATAD5 - cell viability (AID 651634; calls by dose curve; note: nearly all actives have a fitted effect of over 25% in size; note: potency is the fitted concentration of half-maximal effect). In outline:
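Here HEK293T cells with the ATAD5 luciferase reporter are incubated with test compounds for 15.5 hr, and cytotoxicity is then gauged by measuring protease activity in live cells using fluorescence.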

The nature of test [4]: qHTS assay for small molecule disruptors of the mitochondrial membrane potential - cell viability (AID 720634; calls by dose curve;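 note: human HepG2 liver cancer cells; series mostly up to about 83 µM; nearly all actives have a fitted effect of over 20% in size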). A digest of the protocol: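 Viability of HepG2 cells is scored from ATP content by luminescence; cells are exposed to compound for 1 hr at 37 C and 5% CO2, then dosed with m-MPI dye before the CellTiter-Glo reagent.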
A short description of test [5]: qHTS assay for small molecule disruptors of the mitochondrial membrane potential (AID 720635). Note: potency is the fitted concentration of half-maximal effect. A digest of the protocol:
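HepG2 cells (2,000/well) attached overnight at 37C, then took compound for 1 hr at 37C, 5% CO2. Mito-MPS dye was added for 30 min; fluorescence was read at 490/535 nm (monomers) and 540/590 nm (aggregates).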

The nature of test [6]: qHTS assay to test for compound auto fluorescence at 590 nm (red) in HepG2 cells (AID 720674). In outline:
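Intrinsic compound fluorescence in the red window (Ex/Em 540/590 nm) is measured in attached HepG2 cells exposed for 1 hr, DMSO vehicle as baseline, benchmarked to Rose Bengal sodium.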

The nature of test [7]: qHTS assay to test for compound auto fluorescence at 535 nm (green) in HepG2 cells (AID 720675). On the technique in general: Quantitative high-throughput screening tests each substance at several concentrations.
Test [8] is described as follows: qHTS assay to test for compound auto fluorescence at 460 nm (blue) in HEK293 cells (AID 720678). In outline:
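HEK293 cells (2,000 per well, medium with 10% dialyzed FBS) attached for 4-5 hr at 37C, then received compound and stood overnight at 37C, 5% CO2. Blue fluorescence was read at Ex/Em 405/460 nm and expressed relative to triamterene.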

Test [9] in a line: qHTS assay to test for compound auto fluorescence at 590 nm (red) in HEK293 cells (AID 720679). A digest of the protocol:
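HEK293 cells (2,000/well, medium with 10% dialyzed FBS) attached for 4-5 hr at 37C, received 23 nL compound and were incubated overnight at 37C, 5% CO2. Red fluorescence was then read at 540/590nm Ex/Em, referenced to Rose Bengal sodium.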

The structures appear in SMILES notation. Results filed as inconclusive are left out. Activity calls are given as the source filed them. Unless noted, calls come from the whole dose curve; as a rule, active = well fitted curve in the direction sought with a large enough effect in the repeat runs; inconclusive = weak or mixed curves; inactive = no such curve, though single readings can be large; an effect the other way counts as inactive or inconclusive.

Take `C=C1CC[C@H](O)CC1=C/C=C1\CCC[C@]2(C)[C@@H]([C@H](C)CCCC(C)(C)O)CC[C@@H]12`: the Potency result in test [1], in [4], in test [6], in test [7], in test [8] and in test [9] was “inactive” in each case. Moreover, the Potency is 11.9 µM (active) in test [2], 13.3 µM (active) in test [3] and 5.31 µM (active) in test [5].

`CC(C)CCCC(C)NC(C)C` (stereo not drawn): the Potency result in [1], in [2], in [3], in [4], in test [5] and in [6] was “inactive” in each case. In addition, the Potency entry in [7], in test [8] and in test [9] was “inactive” in each case.

As to `C[C@]12C=CC(=O)N[C@@H]1CC[C@@H]1[C@@H]2CC[C@]2(C)[C@@H](C(=O)Nc3cc(C(F)(F)F)ccc3C(F)(F)F)CC[C@@H]12`, the Potency entry in test [1], in test [2], in test [3], in test [4], in test [6] and in [7] was “inactive” each time. For the same compound, the Potency entry in [8] and in test [9] was “inactive” in each case. Further, the Potency in test [5] was 0.944 µM (active).

In the case of `CNC(C)CCC=C(C)C` (stereo not drawn), the Potency entry in test [1], in test [2], in test [3], in test [4], in [5] and in [6] was “inactive” in each case. Besides, the Potency result in test [7], in [8] and in test [9] was “inactive” in each case.

In the case of `CC(=O)O[C@]1(C(C)=O)CC[C@H]2[C@@H]3CCC4=CC(=O)CC[C@]4(C)[C@@]3(F)[C@@H](O)C[C@@]21C`, the Potency entry in test [1], in [2], in test [3], in test [4], in [5] and in test [6] was “inactive” in each case. In addition, the Potency entry in [7], in [8] and in test [9] was “inactive” throughout.

Turning to `CCCCCCCCCCCC(=O)OC[C@@H](O)C1OC[C@H](O)[C@H]1O` (stereo partly drawn), the Potency entry in [1], in [2], in test [3], in test [4], in test [5] and in test [6] was “inactive” in each case. Further, the Potency result in [7], in test [8] and in test [9] was “inactive” in each case.

Take `COc1ccc2c(=O)c(C)c(-c3ccccc3)oc2c1CN(C)C`: the Potency result in test [1], in [2], in [3], in test [4], in test [5] and in [6] was “inactive” each time. Also, the Potency result in test [7], in test [8] and in [9] was “inactive” throughout.

In the case of `CNC(=O)c1c(I)c(C(=O)NCC(=O)Nc2c(I)c(C(=O)O)c(I)c(C(=O)NCCO)c2I)c(I)c(N(C)C(C)=O)c1I`, the Potency result in test [1], in [2], in test [3], in test [4], in test [5] and in [6] was “inactive” throughout. Also, the Potency result in test [7], in test [8] and in test [9] was “inactive” throughout.

Regarding `O=C(COc1ccc(Cl)cc1)OCCNC12CC3CC(CC(C3)C1)C2`, the Potency entry in [1], in test [2], in test [3], in test [4], in [5] and in test [6] was “inactive” in each case. For the same compound, the Potency result in test [7], in test [8] and in test [9] was “inactive” throughout.

Regarding `CC1=C(/C=C/C(C)=C/C=C/C(C)=C/C(=O)Oc2c(C)c(C)c3c(c2C)CC[C@@](C)(CCC[C@H](C)CCC[C@H](C)CCCC(C)C)O3)C(C)(C)CCC1`, the Potency result in test [1], in [2], in [3], in [4], in test [5] and in test [6] was “inactive” in each case. The Potency entry in [7], in test [8] and in [9] was “inactive” each time.

Turning to `C=C[C@]1(C)C[C@@H](OC(=O)CSCCN(CC)CC)[C@]2(C)[C@H](C)CC[C@]3(CCC(=O)[C@H]32)[C@@H](C)[C@@H]1O`, the Potency result in [1], in test [2], in test [3], in [4], in test [5] and in [6] was “inactive” in each case. Besides, the Potency entry in test [7], in test [8] and in [9] was “inactive” each time.

With `CC(=O)Nc1c(I)c(C(=O)O)c(I)c(N(C)C(C)=O)c1I`, the Potency entry in test [1], in [2], in [3], in test [4], in [5] and in test [6] was “inactive” each time. The Potency entry in test [7], in [8] and in test [9] was “inactive” throughout.

On to `CN=C(NC)NCc1ccccc1`, for which the Potency entry in test [1], in test [2], in [3], in test [4], in test [5] and in test [6] was “inactive” throughout. Besides, the Potency result in [7], in test [8] and in test [9] was “inactive” in each case.

For the compound `CC1CS(=O)(=O)CCN1/N=C/c1ccc([N+](=O)[O-])o1` (stereo not drawn), the Potency entry in test [1], in [2], in test [3], in [4], in [5] and in test [6] was “inactive” throughout. Further, the Potency result in test [7], in test [8] and in test [9] was “inactive” each time.

In the case of `COc1ccc(CCNCC(O)COc2cccc(C)c2)cc1OC` (stereo not drawn), the Potency entry in test [1], in [2], in test [3], in test [4], in test [5] and in test [6] was “inactive” throughout. Besides, the Potency entry in test [7], in test [8] and in test [9] was “inactive” in each case.

Turning to `O=C[C@H](O)[C@@H](O)[C@H](O[C@H]1O[C@H](CO)[C@@H](O[C@H]2O[C@H](CO)[C@@H](O)[C@H](O)[C@H]2O)[C@H](O)[C@H]1O)[C@H](O)CO`, the Potency entry in test [1], in test [2], in test [3], in test [4], in test [5] and in test [6] was “inactive” in each case. Besides, the Potency result in [7], in [8] and in test [9] was “inactive” in each case.

Turning to `COc1ccc(C(=O)CCC(=O)O)c2ccccc12`, the Potency result in test [1], in [2], in test [3], in [4], in test [5] and in test [7] was “inactive” each time. The Potency entry in [8] and in test [9] was “inactive” in each case.

Regarding `OC[C@H]1OC([S-])[C@H](O)[C@@H](O)[C@@H]1O.[Au+]` (stereo partly drawn), the Potency result in test [1], in [2], in test [3], in test [4], in test [5] and in test [7] was “inactive” throughout. Moreover, the Potency result in [8] and in test [9] was “inactive” each time.

`NC(=O)C[C@@H](N)C(=O)O`: the Potency entry in [1], in [2], in test [3], in test [4], in [6] and in test [7] was “inactive” throughout. In addition, the Potency entry in [8] and in test [9] was “inactive” in each case.
